Bioassay records deposited in PubChem BioAssay by National Center for Advancing Translational Sciences (NCATS).
G9a block: inhibitors of human histone lysine methyltransferase G9a | G9a H3K9 monomethylation, AlphaScreen, 2 h | AID 504332 | 350,000 compounds, 8.8% hits | Potency, µM (doses to about 102 µM), most hits filed as inhibitors; further: nearly all actives have a fitted effect of over 75% in size
Target sequence (Q96KQ7 913-1193 limits assumed): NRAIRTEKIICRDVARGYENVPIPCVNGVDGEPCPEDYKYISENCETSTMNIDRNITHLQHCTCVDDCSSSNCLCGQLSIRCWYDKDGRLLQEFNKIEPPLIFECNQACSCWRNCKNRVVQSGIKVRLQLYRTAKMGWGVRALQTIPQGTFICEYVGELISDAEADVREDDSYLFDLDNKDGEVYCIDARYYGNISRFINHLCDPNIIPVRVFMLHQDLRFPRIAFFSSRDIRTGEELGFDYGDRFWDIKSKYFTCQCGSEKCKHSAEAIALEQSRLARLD
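G9a (20 nM) was preincubated 15 min with compound, then reacted 2 h at room temperature with 500 nM biotin-H3K9 peptide and 20 µM SAM. Monomethyl-H3K9 detected by AlphaScreen using anti-H3K9me1 antibody.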
L3MBTL1 inh: inhibitors of human L3MBTL1; Q9Y468; AlphaScreen L3MBTL1–H3K9me1 peptide binding; Potency, µM (top dose mostly 57.1 µM), most hits filed as inhibitors; 230,000 compounds, 0.66% hits; further: nearly all actives have a fitted effect of over 60% in size
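Read-out is AlphaScreen signal from streptavidin donor and nickel chelate acceptor beads (10 ug/mL final each) bridging L3MBTL1 (50 nM) and biotinylated K9-monomethylated H3(1-15) peptide (75 nM), after 30 min compound exposure at room temperature.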
JMJD2A Tudor: JMJD2A Tudor domain (human) inhibition. O75164. AlphaScreen JMJD2A-Tudor / H3K4me3 peptide binding. Potency, µM (top dose mostly 114 µM), hits mostly inhibitors. 390,000 compounds, 4.4% hits. AID 504339; further: nearly all actives have a fitted effect of over 50% in size
PI5P4K alpha inh: inhibitors of human PI5P4K alpha | PI5P4Kalpha enzyme, ADP-Glo luminescence, 60 min; active compounds read low | max response, % | 330,000 compounds, 1.2% hits | AID 652105; active means max response of -50% or lower; inconclusive means between -30% and -50%; inactive means -30% or higher; further: value at the top dose of about 77 µM
Target sequence (P48426 whole entry, looked up): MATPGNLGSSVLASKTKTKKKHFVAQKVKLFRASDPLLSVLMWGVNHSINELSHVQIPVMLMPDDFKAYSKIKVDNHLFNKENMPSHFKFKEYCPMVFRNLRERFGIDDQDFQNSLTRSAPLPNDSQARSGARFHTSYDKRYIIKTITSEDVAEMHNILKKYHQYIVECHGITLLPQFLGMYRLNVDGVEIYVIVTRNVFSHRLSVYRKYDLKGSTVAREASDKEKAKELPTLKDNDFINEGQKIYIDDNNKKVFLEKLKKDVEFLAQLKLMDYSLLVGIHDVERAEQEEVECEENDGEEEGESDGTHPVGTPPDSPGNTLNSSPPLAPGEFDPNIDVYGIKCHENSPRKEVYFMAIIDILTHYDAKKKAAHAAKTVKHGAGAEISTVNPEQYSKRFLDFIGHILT
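Compounds were pin-transferred onto PI5P4Kalpha and substrate in HEPES pH 7.4 buffer with EGTA, CHAPS and 5% DMSO. ATP (5 microM final) started the reaction, which ran 60 minutes at room temperature before ADP-Glo detection.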
BAZ2B block: BAZ2B (human) inhibition; 360,000 compounds, 4.4% hits; AlphaScreen BAZ2B-H3K14Ac peptide displacement; Potency, µM (titrated, usually from 114 µM), usual class: inhibitors; AID 504333; Q9UIF8; further: nearly all actives have a fitted effect of over 60% in size
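BAZ2B 50 nM plus b-H3(5-23)K14Ac 50 nM, PBS pH 7.4/0.01% Tween-20, 30 min RT; compound added (max 110 uM), 30 min RT; streptavidin donor/Ni-chelate acceptor beads 10 ug/mL final, 20 min dark; AlphaScreen read.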
HP1b chromo inh: blocks HP1-beta chromodomain binding to methylated histone tails; P83916; AlphaScreen HP1-beta / biotin-H3K9me3 peptide binding; Potency, µM (top dose mostly 114 µM), hits mostly inhibitors; 390,000 compounds, 0.56% hits; further: nearly all actives have a fitted effect of over 70% in size
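Compound inhibition of the preformed complex between 50 nM HP1-beta and 50 nM biotinylated H3K9me3 peptide was read by AlphaScreen. Buffer was PBS pH 7.4 with 0.01% Tween-20. Incubations ran 30 min at room temperature, with 10 ug/mL donor/acceptor beads.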
Numbers stand for hits; 0 = inactive; ? = inconclusive; - = not tested or not shown; [ ] = remark or other dose. Sampled rows, rich in hits. Any-hit rate of the full collection: about 11%. Unless noted, the call rests on the fitted dose curve; in most records, active means well fitted inhibition curve with a large enough effect; inconclusive means small, poorly fitted or top-dose-only effect; inactive means no such curve, though single readings can be large or run the other way.

SMILES	G9a block	L3MBTL1 inh	JMJD2A Tudor	PI5P4K alpha inh	BAZ2B block	HP1b chromo inh
Clc1cc2c(nn1)Nc1ccccc1S2	0	0	0	0	0	0
CCCOc1ccc(NC(=O)CC2C(=O)N(c3ccc(OC)cc3)C(=O)N2CCc2ccncc2)cc1 (stereo unspecified)	?	-	0	-	0	0
Clc1ccc(/C=N/Nc2nn[nH]n2)cc1	10µM	0	?	0	0	0
Cc1nn(C(C)C(=O)Nc2cccc(F)c2)c(=O)c2c1sc1ccccc12 (stereo unspecified)	0	-	0	-	0	0
Cc1cc2c(cc(C(=O)OC(C(=O)NCc3ccco3)C(C)C)n2C)o1 (stereo unspecified)	39.8µM	0	?	-	?	0
COc1ccc(OC)c(NC(=O)COCc2cc(-c3ccc(F)cc3)on2)c1	0	-	0	-	0	0
Cc1ccc(C(=O)NC2=NC(c3ccc(C)cc3)CC(=O)N2)cc1 (stereo unspecified)	0	-	0	-	0	0
CC(C)OCCCN1CN(S(=O)(=O)c2cccs2)c2nc3ccccc3nc21	20µM	-	0	0	0	0
COc1ccccc1NCCC(=O)OCC(=O)NC1CCCCC1	3.5µM	0	0	0	0	0
CN(C)c1cccc(C(=O)N/N=C/c2ccccc2F)c1	0	0	0	0	0	0
CC(=O)Oc1cccc(C)c1	0	-	-	-	-	-
CCN(CC)S(=O)(=O)c1ccc2c(c1)N(CC(=O)Nc1c(C)cccc1C)C(=O)C1CCCN21 (stereo unspecified)	0	-	0	-	0	0
COC(=O)c1ccc(NCc2c(O)ccc(O)c2Br)cc1Cl	-	-	3.55µM	0	-	10µM
CCc1cccc2c(C(=O)CCl)c[nH]c12	?	0	0	0	0	0
COc1ccc2c(C)nc(Nc3nc(-c4ccccc4)cc(=O)[nH]3)nc2c1	?	0	?	0	79µM	0
COc1cc(S(=O)(=O)N(Cc2ccco2)C2CCCC2)ccc1-n1cnnn1	32µM	0	0	-	0	0
COC(=O)c1ccccc1NC(=O)NCc1ccc2c(c1)CCN2C(=O)c1ccccc1	0	-	0	-	0	0
Cc1n[nH]c(=O)c2c(NC(=O)CSc3nncn3C(C)C)oc(C)c12	?	0	0	0	0	0
Cc1[nH]n(-c2ccccc2)c(=O)c1/C=N/N(C)c1ccccc1	13µM	0	?	0	?	0
Cc1ccc(-c2ccc(/C=C(\C#N)C(N)=S)n2C)cc1	10µM	0	?	0	?	0
Cc1cccc(N(CC(=O)NC2CCCCC2)C(=O)Cn2nnc(-c3ccc(C)o3)n2)c1	45µM	0	0	0	0	0
CS(=O)(=O)N(Cc1ccco1)CC(O)Cn1c2ccccc2c2ccccc21 (stereo unspecified)	14µM	0	?	0	?	0
COCCn1nnnc1CN1CCN(c2cccc(C(F)(F)F)c2)CC1	?	?	0[11.4 µM]	0	79µM	0
CCOc1cc(S(=O)(=O)N2CCOCC2)ccc1F	0	0	0	0	0	0
C=CCOc1c(Br)cc(CNc2ccc(NC(=O)C(C)C)c(OC)c2)cc1OC	0[0.501 µM]	0	35µM	-	?	0
SMILES	G9a block	L3MBTL1 inh	JMJD2A Tudor	PI5P4K alpha inh	BAZ2B block	HP1b chromo inh
COc1cc(OC)c(NC(=O)c2nn(C)c3c2COc2ccccc2-3)cc1Cl	2.2µM	-	0	-	0	0
CCCCc1ccc(/C=C(\C#N)C(N)=S)s1	35.5µM	0	35.5µM	0	44.7µM	25.1µM
CCC1=Nc2cc(C(=O)N3CCC(C)CC3)ccc2Sc2ccc(C)cc21	0	-	0	-	0	0
COc1ccc(-c2cc(C(C)=O)c(C)n2CCC(=O)Nc2ccc(C(F)(F)F)cc2)cc1	0	-	0	-	0	0
CC(C)C(=O)Nc1nnc(SCc2cc(=O)n3ccccc3n2)s1	0	-	0	-	0	0
C/C=C/C(=O)N1CC2(CC(c3cccc(NC(=O)CCCCC)c3)=NO2)C[C@H]1C(N)=O (stereo partly specified)	0[12.7 µM]	-	-	-	?	-
Cn1c(CS/C(N)=N/N=C/c2ccccc2)c(Br)c(=O)n1-c1ccccc1	35µM	0	50µM	0	?	0
COc1ccc(OCCOCCN2CCN(C)CC2)cc1	22.4µM	0	17.8µM	0	50.1µM	?
O=C(c1ccc(-n2c(SCc3cccc(F)c3)nc3ccccc3c2=O)cc1)N1CCOCC1	0	0	39.8µM	0	0	0
S=c1[nH]nc(-c2ccc3ncccc3c2)n1-c1ccc2c(c1)OCCO2	2.2µM	0	?	0	0	0
O=C1C=C(O)CC(c2ccc(Cl)cc2)C1 (stereo unspecified)	0	0	0	0	0	0
Cc1nnc(NC(=O)CSc2ccccn2)s1	0	0	0	-	0	0
CCOc1ccc(CCNC(=O)CCc2c(C)nc3c(c(C)nn3-c3ccccc3)c2C)cc1OCC	0	-	0	-	0	0
CN(C)c1ccc(NC(=O)c2ccc3nc[nH]c3c2)cc1	?	-	0	0	44.7µM	0
CCC(=O)N1N=C(c2ccc(NS(C)(=O)=O)cc2)CC1c1ccc(N(C)C)cc1 (stereo unspecified)	45µM	-	?	0	-	0
Oc1c(N=Nc2ccccc2)sc2ccccc12	-	0	?	0	2µM	0
COc1ccc(N2CSC3=C(C#N)C(c4cc(OC)ccc4OC)CC(=O)N3C2)c(OC)c1 (stereo unspecified)	2.2µM	0	22µM	-85	45µM	16µM
COc1cc(/C=C/c2nc3ccccc3c(=O)[nH]2)cc(Br)c1O	?	-	0	0	?	0
NC(=O)CSc1nnc2ccc(-c3ccc(F)cc3)nn12	0	0	0[11.4 µM]	0	0	0
CCCN(c1ccc(C(C)C)cc1)S(=O)(=O)c1ccc2c(c1)n(C)c(=O)c(=O)n2C	0	-	0	-	-	0
CC1(C)CC(Cc2nc(=S)[nH][nH]2)C(=O)O1 (stereo unspecified)	1.8µM	0	50µM	0	?	0
C(=N/n1c2ccccc2c2ccccc21)/c1ccco1	?	?	?	0	8.9µM	35µM
COCCCn1c(=S)[nH]c2sc3c(c2c1=O)CCCC3	8.9µM	-	?	0	0	0
CCOC(=O)C1CCN(C(=O)CC(C)S(=O)(=O)c2ccc3c(c2)NC(=O)CO3)CC1 (stereo unspecified)	71µM	-	0	0	0	0
CCOC(=O)c1cccc(NC(=O)Cn2c(=O)c3cccn3c3ccccc32)c1	0	-	0	-	0	0
SMILES	G9a block	L3MBTL1 inh	JMJD2A Tudor	PI5P4K alpha inh	BAZ2B block	HP1b chromo inh
Cc1ccnc(NS(=O)(=O)c2ccc(NC(=O)C3CCCCC3)cc2)n1	?	0	0	-	0	0
CCOC(=O)C1=C(C)N=C2c3ccccc3C(=O)C2C1c1ccc(Cl)cc1 (stereo unspecified)	40µM	?	40µM	-	13µM	?
COc1cc([C@H]2c3[nH]c4ccccc4c3C[C@H]3C(=O)N4[C@@H](c5cc(OC)c(OC)c(OC)c5)c5[nH]c6ccccc6c5C[C@H]4C(=O)N23)cc(OC)c1OC	?	0	0	0	0	0
CN(C)C(=O)CCSC(SCCC(=O)O)c1cccc(/C=C/c2ccc3ccc(Cl)cc3n2)c1 (stereo unspecified)	0[12.7 µM]	-	-	-	-	-
COC(=O)C1=C2SC(C)C(=O)N2C(N)=C(C#N)C1c1cc(OC)c(OC)c(OC)c1 (stereo unspecified)	?	0	0	?	0	0
Cc1cc(C)cc(N2C(=O)CC(Sc3ccccc3C(=O)O)C2=O)c1 (stereo unspecified)	?	0	?	0	0	0
Cc1ccccc1C(=O)NC1(C(F)(F)F)N=C(c2ccccc2)N(Cc2ccccc2)C1=O (stereo unspecified)	?	-	0	-	0	0
O=C1c2ccccc2NC(c2ccc(Br)o2)N1O (stereo unspecified)	0[2.33 µM]	0	79µM	-	0	0
O=C(Nc1ccc(N2CCOCC2)cc1)c1cc2c(s1)CCCCC2	32µM	0	79µM	0	?	?
COc1ccc(CCNC(=O)CSCC(=O)Nc2ccccc2)cc1OC	-	-	0	0	0	0
Cc1c(N=C2NN=C(c3c[nH]c4ccccc34)CS2)c(=O)n(-c2ccccc2)n1C	45µM	0	?	?	0	0
